# In PubChem BioAssay AID493168 (National Center for Advancing Translational Sciences (NCATS), 2011):
# Inconclusive results are not listed. Entries that show only a call come without a potency. Active and inactive are the calls of the source. Calls follow the shape of the dose curve; as a rule, active = well fitted inhibition curve with a large enough effect; inconclusive = small, poorly fitted or top-dose-only effect, or effect the other way; inactive = flat fitted curve, though single readings scatter.
# Target: Ubiquitin carboxyl-terminal hydrolase 2 (Homo sapiens) (UniProt O75604)
# Sequence (O75604 whole entry, looked up): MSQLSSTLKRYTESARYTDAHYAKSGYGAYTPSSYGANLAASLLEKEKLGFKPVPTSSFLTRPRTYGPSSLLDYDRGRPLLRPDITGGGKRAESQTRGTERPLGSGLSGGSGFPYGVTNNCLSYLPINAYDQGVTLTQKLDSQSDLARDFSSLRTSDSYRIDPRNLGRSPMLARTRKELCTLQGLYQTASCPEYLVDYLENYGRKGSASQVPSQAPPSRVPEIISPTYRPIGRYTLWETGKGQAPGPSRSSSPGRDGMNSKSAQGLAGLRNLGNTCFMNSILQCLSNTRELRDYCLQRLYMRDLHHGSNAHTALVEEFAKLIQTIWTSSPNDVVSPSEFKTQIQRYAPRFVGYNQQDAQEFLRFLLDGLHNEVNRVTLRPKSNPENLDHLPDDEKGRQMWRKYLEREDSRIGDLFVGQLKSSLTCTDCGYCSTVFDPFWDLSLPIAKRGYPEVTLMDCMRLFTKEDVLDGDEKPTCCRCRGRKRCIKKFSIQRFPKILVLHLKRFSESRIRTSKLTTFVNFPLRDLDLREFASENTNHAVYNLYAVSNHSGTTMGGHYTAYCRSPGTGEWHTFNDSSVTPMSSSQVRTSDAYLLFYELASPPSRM
# Assay: Confirmation Assay for Inhibitors of Ubiquitin-specific Protease USP2a Using CHOP2 as the Reporter; also: nearly all actives have a fitted effect of over 55% in size
# Conditions: USP2 core, Ub-CHOP2 coupled reporter fluorescence; series mostly up to 38.3 µM
# Summary of the method: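 USP2 core (10 nM final) was preincubated with compound for 30 min at RT in Tris-HCl pH 8.0, CaCl2, beta-mercaptoethanol, CHAPS. Ub-CHOP2 and reporter substrate (25 nM final each) were added, and fluorescence (Ex 485/Em 531 nm) was read after 60 min.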
# Potency is read from the fitted curve at half-maximal effect.
row,Compound,Potency
1,COC(=O)CCC/C=C1/SCC(NC(=O)c2ccccc2)C1=O (centres undefined),inactive
2,Nc1nc(NCCO)nc(NCC2CCCO2)c1[N+](=O)[O-] (centres undefined),inactive
3,O=C(c1ccco1)N1CCN(C(c2cccs2)c2sc3ncnn3c2O)CC1 (centres undefined),inactive
4,CCCNC(=O)NCc1ccc(N2CCCC2=O)cc1,inactive
5,COc1cccc(C(=O)NC(C)c2ccc(-c3ccccc3)cc2)c1OC (centres undefined),inactive
6,Cc1cc(-c2csc(NCc3ccccc3)n2)c(C)n1C,18.5 µM (active)
7,O=C1CC(Nc2ccc(N3CCOCC3)cc2)C(=O)N1c1cccc(C(F)(F)F)c1 (centres undefined),inactive
8,Cc1ccccc1OCCn1nc(C(=O)O)c2ccccc2c1=O,inactive
9,O=C(COc1ccccc1)NCCSc1ccccc1,inactive
10,O=C(OCc1ccccc1)C1CCCN1C(=O)c1cccs1 (centres undefined),inactive
11,CCN(CC)S(=O)(=O)c1ccc(-c2nnc(SCC(=O)Nc3ccc4c(c3)OCO4)o2)cc1,inactive
12,O=C(CSc1ncccc1-c1nc2ccccc2[nH]1)Nc1ccc2c(c1)OCCO2,inactive
13,Cc1cccc(NC(=S)NCc2ccc3c(c2)cc(C)n3C)c1C,inactive
14,CCOc1ccc(Cn2c(=O)sc3ccccc32)cc1OC,inactive
15,Clc1ccc2c(N/N=C/c3ccc(Br)cc3)ccnc2c1,13.1 µM (active)
16,c1ccc(-c2ccccc2OCCCN2CCOCC2)cc1,inactive
17,Cc1n[nH]c(C)c1S(=O)(=O)N1CCCC(C(=O)Nc2nccs2)C1 (centres undefined),inactive
18,Cc1cc(/C=C2\C(=N)N3N=C(c4ccco4)SC3=NC2=O)c(C)n1Cc1ccccc1,16.5 µM (active)
19,CCc1nnc(NC(=O)CSc2nccn2-c2cccc(C)c2)s1,inactive
20,C=CC[C@H](CC(=O)N(CCO)Cc1ccccc1)C(=O)N[C@H](C)COC(=O)[C@@H](CC=C)CC(=O)OC(C)(C)C,inactive
21,NC1=NC2(CCC(c3ccccc3)CC2)n2c(nc3ccccc32)N1 (centres undefined),inactive
22,Cc1ccc(NC(=O)CSc2nc(O)cc(=O)n2-c2ccc(C)cc2)cc1,inactive
23,O=C(N/N=C/C=C/c1ccccc1)c1ccncc1,inactive
24,Cc1ccc(C(=O)N(c2c(C)n(C)n(-c3ccccc3)c2=O)C(C)C)cc1,inactive
